Measured values published in article PMC9838217, “Structure of SALL4 zinc finger domain reveals link between AT-rich DNA binding and Okihiro syndrome”.
Positions count from the first letter of the chain named.

Tests used:
[1] = target: T1, SALL4 ZFC4 R900W (HT-SELEX) (Mus musculus, UniProt Q8BX22 870-940, R900W); test: HT-SELEX; high values mean tight binding; details: protein: recombinant; vector His6-GST; dsDNA, one strand shown
T1 sequence: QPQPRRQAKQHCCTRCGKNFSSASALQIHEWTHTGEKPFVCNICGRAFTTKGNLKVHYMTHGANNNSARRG
Method in brief: (§1)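 A 100 µl reaction of 10 mM Tris–HCl pH 7.5, 50 mM NaCl, poly(dI-dC) and DTT held purified recombinant mouse SALL4 zinc finger cluster 4 (residues 870–940, 1 µg) and library DNA (1.5 µg first cycle, 200 ng later) for 10 min at room temperature. Complexes captured on Ni2+ beads were washed, PCR-amplified and reselected for up to 6 cycles, in triplicate, then MiSeq-sequenced and scanned for 6-mers. Binding signal is the read fraction of each canonical k-mer expressed as fold change over the initial random library.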

[2] = target: T2, SALL4 ZFC4 G921D (HT-SELEX) (Mus musculus, UniProt Q8BX22 870-940, G921D); test: HT-SELEX; high values mean tight binding; details: protein: recombinant; vector His6-GST; dsDNA, one strand shown
T2 sequence: T1 sequence with W31R, G52D
Method in brief: as §1

| Sequence | binding signal [1] [fold-change vs cycle 0] | binding signal [2] [fold-change vs cycle 0] |
| --- | --- | --- |
| CTCGGC | 0.127 ± 0.0136 | 0.231 ± 0.0599 |
| GGGCAA | 0.299 ± 0.00241 | 0.434 ± 0.0775 |
| GCTGCC | 0.109 ± 0.0113 | 0.217 ± 0.0947 |
| CGGAGC | 0.166 ± 0.00611 | 0.286 ± 0.0677 |
| CCCCGC | 0.0783 ± 0.012 | 0.179 ± 0.0709 |
| CGGGAC | 0.202 ± 0.00689 | 0.33 ± 0.0639 |
| ACGCCC | 0.137 ± 0.0108 | 0.25 ± 0.0577 |
| GCCAGC | 0.102 ± 0.00774 | 0.211 ± 0.0594 |
| GGCAGA | 0.306 ± 0.0166 | 0.438 ± 0.0703 |
| CTCCGC | 0.169 ± 0.0169 | 0.271 ± 0.0458 |
| CGCGGC | 0.0238 ± 0.000376 | 0.0986 ± 0.055 |
| GGTATA | 1.34 ± 0.0665 | 1.3 ± 0.0853 |
| CGCACA | 0.229 ± 0.0112 | 0.353 ± 0.0588 |
| CGCTAG | 0.338 ± 0.0234 | 0.465 ± 0.071 |
| CCAGCA | 0.359 ± 0.0242 | 0.477 ± 0.0744 |
| CGCTGC | 0.0919 ± 0.0151 | 0.201 ± 0.0834 |
| GCCCCC | 0.107 ± 0.0111 | 0.213 ± 0.0572 |
| GCAGCA | 0.247 ± 0.0238 | 0.368 ± 0.0645 |
| CCCGAC | 0.183 ± 0.0155 | 0.308 ± 0.0677 |
| CGGTGC | 0.129 ± 0.00419 | 0.238 ± 0.0719 |
| CCGCTC | 0.151 ± 0.0178 | 0.273 ± 0.0659 |
| CAGCCG | 0.115 ± 0.00217 | 0.229 ± 0.0654 |
| CCGAGG | 0.251 ± 0.0139 | 0.375 ± 0.0741 |

| Sequence | binding signal [1] [fold-change vs cycle 0] | binding signal [2] [fold-change vs cycle 0] |
| --- | --- | --- |
| GCCGGA | 0.106 ± 0.00682 | 0.224 ± 0.0644 |
| GGAGCC | 0.187 ± 0.00654 | 0.319 ± 0.0566 |
| GAGCGC | 0.088 ± 0.00871 | 0.196 ± 0.0698 |
| ACAGCC | 0.328 ± 0.00712 | 0.462 ± 0.0935 |
| CCCAGC | 0.179 ± 0.0134 | 0.297 ± 0.0797 |
| AGGCGC | 0.0722 ± 0.0162 | 0.185 ± 0.0792 |
| CGCAGA | 0.265 ± 0.0309 | 0.379 ± 0.0778 |
| ACCGGC | 0.106 ± 0.00697 | 0.227 ± 0.0683 |
| CGGGCA | 0.116 ± 0.00794 | 0.223 ± 0.0617 |
| GACCGC | 0.124 ± 0.0133 | 0.245 ± 0.0713 |
| CGGTCC | 0.209 ± 0.0179 | 0.324 ± 0.081 |
| CCGGCA | 0.108 ± 0.00217 | 0.221 ± 0.0662 |
| CCGCCC | 0.0662 ± 0.0114 | 0.164 ± 0.0742 |
| CGCCAA | 0.185 ± 0.0197 | 0.316 ± 0.0834 |
| CGCGAA | 0.201 ± 0.0239 | 0.315 ± 0.0749 |
| CGAACG | 0.36 ± 0.0176 | 0.474 ± 0.087 |
| CGTCCC | 0.238 ± 0.0171 | 0.351 ± 0.0721 |
| ATGCCG | 0.222 ± 0.0038 | 0.36 ± 0.0731 |
| CGCAAG | 0.289 ± 0.0102 | 0.411 ± 0.0549 |
| CAAGCC | 0.349 ± 0.0256 | 0.491 ± 0.0577 |
| GGTCGA | 0.33 ± 0.0136 | 0.48 ± 0.0759 |
| GCATTA | 1.09 ± 0.0461 | 1.15 ± 0.019 |
| GCCTCA | 0.364 ± 0.0186 | 0.513 ± 0.0755 |

| Sequence | binding signal [1] [fold-change vs cycle 0] | binding signal [2] [fold-change vs cycle 0] |
| --- | --- | --- |
| AGGCCA | 0.313 ± 0.0175 | 0.446 ± 0.0657 |
| TGGCCA | 0.236 ± 0.00832 | 0.386 ± 0.0718 |
| AGCCCC | 0.191 ± 0.0184 | 0.329 ± 0.0672 |
| CGGCGC | 0.0207 ± 0.00259 | 0.0907 ± 0.0497 |
| AGCCAC | 0.315 ± 0.0294 | 0.473 ± 0.0855 |
| CACGCA | 0.282 ± 0.00613 | 0.422 ± 0.056 |
| CTCTTA | 1.6 ± 0.108 | 1.46 ± 0.111 |
| CGGCAA | 0.19 ± 0.00924 | 0.324 ± 0.0774 |
| GCGCCC | 0.0344 ± 0.0044 | 0.116 ± 0.0623 |
| CCACCC | 0.298 ± 0.0277 | 0.395 ± 0.0676 |
| ACCCCG | 0.242 ± 0.00886 | 0.353 ± 0.0765 |
| TCGGCA | 0.208 ± 0.0109 | 0.351 ± 0.0637 |
| CCGGTC | 0.202 ± 0.0231 | 0.315 ± 0.0731 |
| CGGCTA | 0.246 ± 0.00516 | 0.375 ± 0.0584 |
| CCCGCG | 0.0543 ± 0.006 | 0.134 ± 0.057 |
| GTGTTA | 1.37 ± 0.0667 | 1.31 ± 0.0659 |
| CGACAC | 0.316 ± 0.0105 | 0.48 ± 0.0742 |
| AACGGC | 0.225 ± 0.0115 | 0.356 ± 0.0593 |
| GGCACA | 0.256 ± 0.0249 | 0.414 ± 0.0716 |
| CACCGG | 0.216 ± 0.0195 | 0.331 ± 0.0683 |
| CACCGC | 0.132 ± 0.00669 | 0.239 ± 0.0797 |
| AAGCCG | 0.241 ± 0.0209 | 0.357 ± 0.0555 |
| CACGCG | 0.116 ± 0.0104 | 0.214 ± 0.0541 |

| Sequence | binding signal [1] [fold-change vs cycle 0] | binding signal [2] [fold-change vs cycle 0] |
| --- | --- | --- |
| GTCGGA | 0.35 ± 0.00494 | 0.501 ± 0.0597 |
| GCCCGC | 0.0368 ± 0.00404 | 0.115 ± 0.0587 |
| GGGGAC | 0.299 ± 0.0209 | 0.403 ± 0.0552 |
| CTGCCA | 0.304 ± 0.0171 | 0.451 ± 0.0863 |
| CGCACG | 0.0997 ± 0.0037 | 0.21 ± 0.071 |
| ACGCCG | 0.0708 ± 0.0067 | 0.183 ± 0.0752 |
| CCCTGC | 0.219 ± 0.0265 | 0.323 ± 0.0875 |
| CCCCAG | 0.289 ± 0.0372 | 0.38 ± 0.0427 |
| GCCGAC | 0.0865 ± 0.0114 | 0.204 ± 0.0612 |
| AGTCGG | 0.367 ± 0.00833 | 0.499 ± 0.0416 |
| GCGCCA | 0.0557 ± 0.0063 | 0.143 ± 0.0639 |
| GAGGCA | 0.367 ± 0.0203 | 0.505 ± 0.1 |
| CGGACC | 0.198 ± 0.0105 | 0.315 ± 0.0637 |
| ACGGCA | 0.221 ± 0.00749 | 0.353 ± 0.0815 |
| GGCCCC | 0.0767 ± 0.0129 | 0.183 ± 0.0665 |
| ATGGCC | 0.263 ± 0.0192 | 0.413 ± 0.0521 |
| ACCCGG | 0.233 ± 0.025 | 0.341 ± 0.0691 |
| CGCAAC | 0.251 ± 0.0146 | 0.378 ± 0.0552 |
| CGCTTC | 0.316 ± 0.00396 | 0.452 ± 0.0563 |
| ACGCTG | 0.298 ± 0.0226 | 0.41 ± 0.058 |
| CGAAGC | 0.325 ± 0.00517 | 0.474 ± 0.0622 |
| CTTGGC | 0.308 ± 0.0227 | 0.45 ± 0.0809 |
| AGCGCA | 0.18 ± 0.00997 | 0.305 ± 0.097 |

| Sequence | binding signal [1] [fold-change vs cycle 0] | binding signal [2] [fold-change vs cycle 0] |
| --- | --- | --- |
| CGTGGC | 0.125 ± 0.0124 | 0.24 ± 0.0653 |
| ACAGGC | 0.338 ± 0.0213 | 0.472 ± 0.0921 |
| GGCCAA | 0.221 ± 0.00964 | 0.358 ± 0.0813 |
| CACGGC | 0.114 ± 0.0156 | 0.228 ± 0.0664 |
| CCCGGG | 0.132 ± 0.0102 | 0.234 ± 0.0711 |
| ACGACG | 0.31 ± 0.0104 | 0.425 ± 0.0391 |
| ATGCGG | 0.275 ± 0.0176 | 0.409 ± 0.0549 |
| CCCGGC | 0.0588 ± 0.00399 | 0.151 ± 0.0654 |
| CAGGGG | 0.308 ± 0.0124 | 0.417 ± 0.0612 |
| ACCGCA | 0.267 ± 0.0189 | 0.39 ± 0.0525 |
| GCGGGA | 0.149 ± 0.0162 | 0.256 ± 0.0688 |
| AGGCCC | 0.169 ± 0.00192 | 0.296 ± 0.0789 |
| CCCCGG | 0.118 ± 0.0064 | 0.224 ± 0.0627 |
| ACACGC | 0.297 ± 0.0275 | 0.43 ± 0.0602 |
| AGAGCC | 0.335 ± 0.0199 | 0.505 ± 0.0782 |
| AGCTGC | 0.284 ± 0.0104 | 0.414 ± 0.0709 |
| TCGCCA | 0.213 ± 0.00577 | 0.371 ± 0.0688 |
| ACGCCA | 0.244 ± 0.0178 | 0.368 ± 0.0567 |
| CCGGGC | 0.0594 ± 0.00905 | 0.152 ± 0.0608 |
| GAGCCC | 0.184 ± 0.0121 | 0.331 ± 0.0823 |
| GGGCCA | 0.129 ± 0.0234 | 0.254 ± 0.0851 |
| CGATCG | 0.329 ± 0.0324 | 0.53 ± 0.115 |
